Measurements: PMC5540273 (PLoS ONE, 2017)

Experiments:
Details in all cases: concentration: 1 μM, replicates: in singlicate; n = 1
[1] = tested on: HUNK
[2] = tested on: ICK
[3] = tested on: IGF1R
[4] = tested on: T1, IKK-alpha
T1 construct: gene CHUK

[5] = tested on: T2, IKK-beta
T2 construct: gene IKBKB

[6] = tested on: T3, IKK-epsilon
T3 construct: gene IKBKE

[7] = tested on: INSRR
[8] = tested on: INSR
[9] = tested on: IRAK1
[10] = tested on: IRAK3
[11] = tested on: IRAK4
[12] = tested on: ITK
[13] = tested on: JAK1(JH1domain-catalytic)
[14] = tested on: JAK1(JH2domain-pseudokinase)
[15] = tested on: JAK2(JH1domain-catalytic)
[16] = tested on: JAK3(JH1domain-catalytic)
[17] = tested on: T4, JNK1
T4 construct: gene MAPK8

[18] = tested on: T5, JNK2
T5 construct: gene MAPK9

[19] = tested on: T6, JNK3
T6 construct: gene MAPK10

[20] = tested on: KIT-autoinhibited
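Note: KINOMEscan kinase panel screen.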

SMILES	%Inh [1]	%Inh [2]	%Inh [3]	%Inh [4]	%Inh [5]	%Inh [6]	%Inh [7]	%Inh [8]	%Inh [9]	%Inh [10]	%Inh [11]	%Inh [12]	%Inh [13]	%Inh [14]	%Inh [15]	%Inh [16]	%Inh [17]	%Inh [18]	%Inh [19]	%Inh [20]
Cc1cc(-c2ccc3c(c2)CC[C@@H](N[C@@H](C)c2ccccc2)C3)cnc1N.Cl [GW412617]	0%	0%	0%	0%	0%	0%	31%	17%	76%	2%	71%	18%	12%	46%	34%	0%	36%	3%	4%	0%
Cc1cc(N2Cc3ccccc3C2)nc(Nc2ccc(S(=O)(=O)N3CCOCC3)cc2)n1.Cl [GSK1669917]	0%	99.9%	2%	0%	0%	29%	0%	100%	0%	0%	0%	0%	11%	0%	0%	0%	3%	13%	1%	3%
CCn1c(-c2cccnc2O)nc2cnccc21 [SB-736715]	0%	0%	0%	0%	0%	0%	0%	0%	0%	0%	0%	26%	0%	0%	0%	0%	0%	10%	1%	18%
Cc1cccc(-c2nc(Nc3ccc4[nH]ncc4c3)c3ccccc3n2)n1 [GW857175]	0%	17%	0%	6%	17%	21%	0%	9%	9%	3%	18%	5%	18%	83%	22%	60%	36%	32%	31%	30%
COc1ccc(C2=C(Nc3cccc(C(=O)O)c3)C(=O)NC2=O)cc1 [SB-390765]	19%	29%	0%	16%	23%	3%	4%	13%	28%	0%	0%	0%	0%	18%	12%	0%	41%	32%	33%	14%
O=C(Nc1ccccc1)Nc1cccc(Oc2ccc3nccn3n2)c1	18%	0%	0%	7%	0%	0%	0%	0%	9%	1%	0%	2%	16%	5%	7%	0%	0%	0%	0%	39%
Cl.NC(=O)c1cccc(Nc2nccc(Nc3ccc(Oc4cccc(Cl)c4)c(Cl)c3)n2)c1 [GW659008]	0%	85%	14%	3%	5%	0%	12%	6%	0%	50%	0%	0%	15%	0%	84%	0%	22%	20%	10%	0%
COc1cc(Nc2nccc(N3CCC(NC(=O)Nc4cc(C)ccc4C)C3)n2)cc(OC)c1OC (stereo not shown) [GSK1379762]	0%	22%	15%	21%	17%	23%	9%	0%	58%	73%	16%	30%	5%	0%	76%	0%	24%	2%	11%	0%
CS(=O)(=O)c1ccc(-c2nc3n(c2-c2ccncc2)CCC3)cc1 [SKF-105942]	27%	100%	0%	0%	0%	0%	0%	16%	1%	0%	23%	7%	6%	0%	0%	0%	41%	16%	0%	7%
Cc1cccc(-c2nc(-c3ccc(S(C)(=O)=O)cc3)sc2-c2ccnc(NCCc3ccccc3)c2)c1	0%	0%	15%	0%	8%	0%	3%	7%	17%	0%	9%	0%	2%	4%	8%	0%	0%	0%	0%	0%
COc1ccc2nc(-c3cccc(C)n3)nc(Nc3ccncc3)c2c1 [GSK204919]	9%	0%	0%	0%	22%	3%	0%	0%	4%	0%	0%	13%	0%	80%	10%	0%	0%	60%	36%	0%
